The source of these data is PubChem BioAssay AID449762 (Southern Research Specialized Biocontainment Screening …, 2010).

Out of some 330,000 compounds screened, about 1,900 (0.58%) were called active. About 4% were inconclusive and are not listed. No stated cut-off is given here; in the data, inconclusive means inhibition above about 70% without an active follow-up result; inactive means below that. The list is a sample of the results. Measured potencies and affinities stand elsewhere.

This assay can be described thus: M. tuberculosis growth inhibition, HTS (AID 449762).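 Further: bacterial growth assessed after seven days of incubation.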 Particulars: M. tuberculosis H37Rv growth inhibition, 7H9 media; at 25 µM; stronger effect = higher value.
The term inhibition denotes the change of the read-out against control, counted positive when it falls. On to `CCOC(=O)c1c(NC(=O)c2cc3n(n2)C(C(F)(F)F)CC(c2ccccc2)N3)sc(C)c1C` (centres undefined), for which the inhibition is -4.24% (inactive). The figure for `O=C(C(c1ccccc1)c1ccccc1)N1CCN(CCN2C(=O)c3cccc4cccc(c34)C2=O)CC1` is -9.17% (inactive); for `CC(C)(C)C(=O)N1CCN(CCN2C(=O)c3cccc4cccc(c34)C2=O)CC1` it is -4.28% (inactive). Next, `O=C(OCC#CCSc1nnc(-c2cccc3ccccc23)o1)c1cc2ccccc2o1`: 36.1% (inactive); `O=C(OCC#CCSc1nnc(-c2cccc3ccccc23)o1)c1ccc2ccccc2c1`: 8.92% (inactive); `CN1CCN(S(=O)(=O)c2ccc(SCCOc3ccccc3)nc2)CC1`: -0.98% (inactive).

For the compound `CN1CCN(S(=O)(=O)c2ccc(SCCOc3ccc(Cl)cc3)nc2)CC1`, the inhibition is -1.28% (inactive). Next, `Cc1c(S(=O)(=O)N2CCCCC2)c(=O)n(C)c(=O)n1C`: -9.81% (inactive); `CN1C(=O)N(C)C2(c3ccccc3)N(C(C)(C)C)C(=O)NC12c1ccccc1` (centres undefined): -0.92% (inactive). Next, `Cc1ccc2cc(C)c(N3CCC(C)CC3)nc2c1`: -2.14% (inactive). Next, `Cc1ccc2cc(C)c(N3CCN(c4ccc(F)cc4)CC3)nc2c1`: 0.67% (inactive).

Consider `CN(Cc1ccc(Cl)s1)C(=O)CNC(=O)CNC(=O)c1ccc(Cl)cc1Cl`, for which the inhibition was 0.015% (inactive).

Turning to `CN(Cc1ccc(Cl)s1)C(=O)CSc1nnc(C2CC2)n1C1CC1`, the inhibition was 2.1% (inactive). Next, `O=C(COc1ccc(Cl)cc1Cl)Nc1ccc(-c2ccc(N3CCOCC3)nn2)cc1`: 27.4% (inactive). The figure for `Cc1ccc2c(c1)C1C[N+](C)(CC(=O)c3ccccc3)CCC1N2C(=O)c1ccccc1Cl` (centres undefined) is -0.23% (inactive); for `Cc1ccc2c(c1)C1C[N+](C)(CC(=O)Nc3ccccc3Cl)CCC1N2C(=O)c1ccccc1Cl` (centres undefined) it is 21.9% (inactive). `CC(C)[C@H](NC(=O)c1ccccc1F)C(=O)Nc1nc2c(s1)CCCC2`: the inhibition was -0.81% (inactive). The figure for `COc1cccc(-c2nc(CS(=O)(=O)CC(=O)Nc3ccccc3Br)c(C)o2)c1` is -5.15% (inactive).

For the compound `Cc1cc(N2CCCCC2)n2ncc(-c3ccc(Cl)cc3)c2n1`, the inhibition was 94.8% (inactive). Next, `Cc1cc(C)n2cc(-c3ccc(Cl)cc3)c(C(=O)O)c2n1`: 5.32% (inactive). Next, `Cc1nn(C)c(C)c1C1C(C#N)=C(N)Oc2n[nH]c(C)c21` (centres undefined): 4.26% (inactive); `CC(C)c1ccc(CNc2c([N+](=O)[O-])c(=O)oc3ccccc23)cc1`: 4.35% (inactive); `O=C(O)c1cc(NN=C2c3ccccc3-c3ccccc32)ccc1Cl`: 14% (inactive). For the compound `Cc1cccc(NN=C2c3ccccc3-c3ccccc32)c1`, the inhibition was 3.47% (inactive). Turning to `COc1ccc(-n2c(COc3ccc4c(c3)OCO4)nnc2SCC(=O)O)cc1`, the inhibition is 14.8% (inactive). The figure for `Cc1cc2occ(CC(=O)NC3(C)CCS(=O)(=O)C3)c2cc1C` (centres undefined) is -9.66% (inactive). With `CCOc1ccc(CNc2ccc3c(c2)ncn3C(C)(C)C)cc1`, the inhibition was -2.96% (inactive). With `CN(C)c1ccc(CNc2ccc3c(c2)ncn3C(C)(C)C)cc1`, the inhibition was 8.27% (inactive). Next, `CC(C)(C)n1nnnc1C(c1cccc(C(F)(F)F)c1)N1CCC(O)CC1` (centres undefined): 2.3% (inactive); `Cc1ccc(-c2noc(C3CCCN(C(=O)c4ccccc4)C3)n2)o1` (centres undefined): 2.39% (inactive). The figure for `Cc1ccc(-c2noc(C3CCCN(C(=O)c4ccc(Cl)cc4)C3)n2)o1` (centres undefined) is 0.38% (inactive). On to `COc1cccc(C(=O)NNC2=C(C(=O)C(F)(F)F)CCC2)c1`, for which the inhibition was 0.71% (inactive). For the compound `O=C(Nc1cccc(S(=O)(=O)NC2=NCCCCC2)c1)c1cc(-c2ccccc2)nc2ccccc12`, the inhibition was 4.99% (inactive). For `CCn1c(SCC(=O)N2CCCCC2C)nnc1-c1ccco1` (centres undefined), the inhibition is -6.38% (inactive). For `O=C(N/N=C/c1cc2ccccc2nc1Cl)[C@H]1C[C@@H]1c1ccccc1`, the inhibition was 22.8% (inactive). Next, `Cc1cccc2cc(/C=N/NC(=O)[C@H]3C[C@@H]3c3ccccc3)c(Cl)nc12`: 1.65% (inactive); `N#Cc1ccc(OCC(=O)Nc2cccc(S(=O)(=O)NC3=NCCCCC3)c2)cc1`: -7.44% (inactive); `Oc1ccc(Nc2nc(-c3ccccc3)nc3ccccc23)cc1`: 10.3% (inactive). The figure for `COc1ccc(C(=O)CCN2CCc3cc(OC)c(OC)cc3C2)cc1` is 68.3% (inactive); for `COc1cc2c(cc1OC)CN(CCOc1ccc(Br)cc1)CC2` it is -0.08% (inactive); for `COc1cc(OC)cc(C(=O)N[C@H](C(=O)OCC(=O)c2c[nH]c3ccccc23)C(C)C)c1` it is -5.93% (inactive).

For `C=C1SC(Nc2c(C)cc(C)cc2C)=NC12CCCCC2`, the inhibition was 4.72% (inactive). The figure for `Cc1cc(C)n(Cc2ccc(C(=O)NN)o2)n1` is -3.98% (inactive).

Take `CCOC(=O)C1CCN(c2nc(C)nc3c2oc2ccccc23)CC1`: the inhibition is 13.6% (inactive). The figure for `Cc1nc(N2CCOCC2)c2oc3ccccc3c2n1` is -22.1% (inactive). Next, `CCOc1ccc(C2CC(c3ccc(CC)cc3)Nc3nc(N)nn32)cc1` (centres undefined): 53.9% (inactive). The figure for `CCCCc1nc2cc(C(=O)NCc3nccn3CC)ccc2o1` is -0.01% (inactive). As to `O=C(NNC(=S)NC1CCCCC1)c1sc2ccccc2c1Cl`, the inhibition was 4.12% (inactive).

Take `O=C(NC(=S)NCCO)c1sc2ccccc2c1Cl`: the inhibition was -1.03% (inactive). In the case of `NC(=O)COC(=O)c1cc(-c2cccs2)nn1-c1ccccc1`, the inhibition was 3.52% (inactive).

As to `COC(=O)C1CCN(C(=O)COC(=O)c2cc(-c3cccs3)nn2-c2ccccc2)CC1`, the inhibition was 68.6% (inactive). Next, `O=[P+](Cc1ccccc1)Cc1ccccc1`: 5.56% (inactive); `CCOc1cc2c(cc1OCC)-n1cccc1C(c1ccc(F)cc1)NC2` (centres undefined): 4.18% (inactive); `CCOc1cc2c(cc1OCC)-n1cccc1C(c1ccc(OC)cc1)NC2` (centres undefined): 12.2% (inactive). The figure for `CCN1CCN(C(C(=O)NC2CCCCC2)c2ccc(Cl)cc2)CC1` (centres undefined) is -6.43% (inactive); for `COc1ccc(-c2cc(C)no2)cc1S(=O)(=O)NCCCN1CCN(c2ccccc2)CC1` it is 1.94% (inactive); for `Cc1cc(-c2ccc(C)c(S(=O)(=O)NCCCN3CCN(c4ccccc4)CC3)c2)on1` it is 36.8% (inactive). The figure for `c1ccc2c(c1)nc1n2CCS1` is -2.74% (inactive); for `COc1cc(C(=O)NNC(=O)c2ccc3ccccc3n2)cc(OC)c1OC` it is 5.84% (inactive). As for `COc1cccc(NC(=O)/C=C/c2ccccc2[N+](=O)[O-])c1`, the inhibition is -3.12% (inactive).

In the case of `CCn1c2ccccc2c2nnc(SCCN3CCCCC3)nc21`, the inhibition was 5.94% (inactive). The figure for `CCN(CC)CCSc1nnc2c3ccccc3n(Cc3ccccc3)c2n1` is 3.52% (inactive); for `CCOC(=O)C1(CC2CCCCO2)CCN(Cc2nc3ccccc3nc2C)CC1` (centres undefined) it is 0.36% (inactive).

Consider `CCOC(=O)c1cccc(NC(=O)C2CCN(S(=O)(=O)c3cccs3)CC2)c1`, for which the inhibition was -3.98% (inactive). Consider `COCCCNC(=O)c1sc2ncnc(N3CCc4ccccc4C3)c2c1C`, for which the inhibition is 22.6% (inactive). On to `CCN1CCN(C(=O)c2sc3ncnc(N4CCc5ccccc5C4)c3c2C)CC1`, for which the inhibition was 1.76% (inactive). The figure for `O=C(NCCN1CCCCC1)c1ccc2c(c1)OCCO2` is 1.64% (inactive); for `O=C(O)CCC(=O)N1CCN(c2nc(-c3ccccc3Cl)c3cc(Br)ccc3n2)CC1` it is 8.23% (inactive).

`O=C(O)CCCC(=O)N1CCN(c2nc(-c3ccccc3Cl)c3cc(Br)ccc3n2)CC1`: the inhibition is 2.83% (inactive). For `Cc1ccc(N(C(=O)c2csnn2)C(C(=O)NC2CCCCC2)c2ccccn2)c(C)c1` (centres undefined), the inhibition is -6.22% (inactive). Next, `COc1cc(CC(=O)O)ccc1OCc1ccccc1`: -4.67% (inactive).

As for `COc1ccc(N(CC(=O)NC2CCCCC2)C(=O)CNC(=O)c2cccs2)cc1OC`, the inhibition was -4.95% (inactive). The figure for `CCNC(=O)c1ccccc1NC(=O)c1cccc(S(=O)(=O)N2CCOCC2)c1` is 1.29% (inactive). The figure for `COc1ccc(C(=O)NC(C)C2CC3CCC2C3)cc1` (centres undefined) is 0.61% (inactive); for `COc1ccc(C(=O)NC(C)C2CC3CCC2C3)c(OC)c1` (centres undefined) it is 7.27% (inactive). Next, `CC(NC(=O)c1ccccc1Cl)C1CC2CCC1C2` (centres undefined): 4.24% (inactive); `Cc1ccccc1C(=O)NC(C)C1CC2CCC1C2` (centres undefined): 4.28% (inactive); `Cn1cnnc1SCC(=O)NCCc1ccccc1`: 0.84% (inactive).

Consider `COC(=O)CCC(=O)Nc1cccc(Br)c1`, for which the inhibition is -7.91% (inactive). Next, `CC(C)(C)NC(=O)CSc1ncnc2c1nnn2Cc1ccccc1Cl`: 18% (inactive).

`COCCCN1C(=O)c2ccc(C(=O)N3CCN(c4ccc(OC)cc4)CC3)cc2C1=O`: the inhibition is 0.38% (inactive). As to `Cc1cc(C)c(-n2nnnc2SCC(=O)c2cc3ccccc3o2)c(C)c1`, the inhibition is -0.74% (inactive). Next, `COC(=O)CSc1nnc(NC(=O)c2ccc3c(c2)OCO3)s1`: 56.1% (inactive); `CCOC(=O)CNC(=O)CSc1nnc(NC(=O)c2ccc3c(c2)OCO3)s1`: -3.99% (inactive). The figure for `COc1cccc(N2CCN(C(=O)c3cccn4c(=O)c5c(C)c(C)sc5nc34)CC2)c1` is -1.68% (inactive); for `CCOc1ccc(CCNC(=O)COC(=O)c2cc(OC)c(OC)c(OC)c2)cc1OCC` it is -6.27% (inactive); for `CCc1nnc(NC(=O)c2csc3c2CCC(C)C3)s1` (centres undefined) it is 0.85% (inactive).

In the case of `Cc1nnc(NC(=O)c2csc3c2CCC(C)C3)s1` (centres undefined), the inhibition was 6.53% (inactive). Next, `O=C(C1CCCN1S(=O)(=O)c1ccc(Cl)c(Cl)c1)N1CCOCC1` (centres undefined): 1.37% (inactive). The figure for `OCC[C@H]1C[C@@H](O)[C@H](O)[C@]2(OCc3ccccc32)O1` is 4.05% (inactive); for `CN(C)CCCNC(=S)N(CCN(C)C)Cc1cc2cc3c(cc2[nH]c1=O)OCCO3` it is -2.66% (inactive). Turning to `CCOc1ccccc1N1CCN(CC(=O)Nc2cc(C)on2)CC1`, the inhibition was -0.33% (inactive). Next, `CC(=O)Nc1ccccc1O`: -6.49% (inactive). The figure for `O=C(Nc1ccccc1O)c1ccccc1O` is -2.76% (inactive).
